Compound activity (PubChem BioAssay)
BoNT F protease: BoNT/F light chain protease inhibitors, primary screen, biochemical, flow cytometry, MLPCN library. Botulinum neurotoxin type F light chain protease (Clostridium botulinum). inhibition, % at 10 µM. Multiplex microsphere protease cleavage assay. actives 0.22% (n = 360,000). AID 588497, 2011; in the data active = inhibition above about 35%, passing the limit was not always enough; inconclusive = no clear call, values can overlap the other calls
BoNT-A LC inh2: BoNT/A light chain protease inhibitors, primary screen, biochemical, flow cytometry, MLPCN library | Botulinum neurotoxin type A light chain protease (Clostridium botulinum A str. ATCC 3502) | multiplex microsphere protease substrate cleavage | inhibition, % at 10 µM | actives 0.17% (n = 360,000)
SSB-PriA inh: inhibitors of Klebsiella pneumoniae PriA binding to SSB C-terminal tail, primary screen, biochemical, AlphaScreen; AlphaScreen SSBct-PriA binding, biotinylated peptide; AID 1272365, 2023; inhibition, % at 33 µM; actives 0.6% (n = 430,000); PriA–SSB C-terminal tail interaction (Klebsiella pneumoniae); in the data active = inhibition mostly above about 37%, no sharp cut-off; inactive = mostly below about 20%
MazEF act: activators of E. coli MazEF toxin-antitoxin RNase, primary screen, biochemical, fluorescence, uHTS | FAM/BHQ RNA-DNA oligo cleavage fluorescence, 5 h | actives 0.32% (n = 350,000) | activation, % at 20 µM | Endoribonuclease toxin MazF (Escherichia coli (strain K12)), P0AE70; in the data active = activation above about 50%
Target sequence (P0AE70 whole entry, looked up): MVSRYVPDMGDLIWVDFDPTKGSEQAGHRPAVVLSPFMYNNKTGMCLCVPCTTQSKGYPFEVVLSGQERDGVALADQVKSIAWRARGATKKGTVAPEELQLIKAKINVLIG
Anthrax LF prot: Bacillus anthracis LF protease inhibitors, primary screen, biochemical, multiplex microsphere, MLPCN library | Lethal factor (Bacillus anthracis), P15917 | multiplex microsphere protease cleavage assay | inhibition, % at 10 µM | actives 0.12% (n = 360,000) | AID 588501, 2011
Bead autofluor: flagged as autofluorescent in microsphere protease counterscreen; compound autofluorescence counterscreen, microsphere flow cytometry; stronger effect = higher value; actives 3.1% (n = 360,000); fluorescence intensity (no concentration beside the values); in the data active = fluorescence intensity above about 16000; inconclusive = no clear call, values can overlap the other calls
Of the large screens only hits and unclear results are named; the others gave an inactive call. Rows were chosen to be rich in hits. Some 3.3% of all compounds tested hit in one or more screens of this group. Cut-off read from the data, not from the text of the source, unless noted: active = inhibition above about 30%; inconclusive = no clear call, values can overlap the other calls; inactive = below that.

CCOc1ccccc1NC(=O)Nc1c(C)n(-c2ccccc2)c(=O)n1C	Bead autofluor 20830
N#Cc1cccc(C(=O)N2CCC(CSCc3ccco3)CC2)c1	none (no result: BoNT F protease, BoNT-A LC inh2, MazEF act, Anthrax LF prot, Bead autofluor)
Cc1ccccc1NC(=S)Nc1ccccn1	BoNT F protease 37
Cc1nn(Cc2cccc(C(=O)N3N=C(C(F)F)CC3(O)C(F)F)c2)c(C)c1[N+](=O)[O-] (configuration not stated)	Bead autofluor 24863
O=C(CN1CCCCC1)N1CCCc2ccccc21	none
COc1cc([N+](=O)[O-])cc2cc(C(=O)NCCCN3CCOCC3)c(=O)oc12	none (no result: BoNT F protease, BoNT-A LC inh2, MazEF act, Anthrax LF prot, Bead autofluor)
COc1ccc(-n2c(O)c(C(C)=NCCN3CCNCC3)c(=O)[nH]c2=O)cc1	Bead autofluor 22171
CCCCC(=O)Nc1ccc(C(=O)Nc2ccc(OC)cc2[N+](=O)[O-])cc1	MazEF act 742.7
COc1ccc(/C=N/NC(=O)C2COc3ccccc3O2)cc1O (configuration not stated)	none (no result: BoNT F protease, BoNT-A LC inh2, MazEF act, Anthrax LF prot, Bead autofluor)
O=C1/C(=C/c2cccc(F)c2)Oc2c1ccc1c2CN(Cc2ccccn2)CO1	SSB-PriA inh 97.0 (no result: BoNT F protease, BoNT-A LC inh2, MazEF act, Anthrax LF prot, Bead autofluor)
CN(C)CCNc1nc2sc3c(c2c(=O)n1-c1ccc(F)cc1)CCCCC3	none
CCC(C(=O)NC1CCCC1)N(C(=O)Cn1nnc(-c2ccc(C)cc2)n1)C1CCCC1 (configuration not stated)	none
CC[n+]1c(/C=C/C=C/N(C(C)=O)c2ccccc2)sc2cc(OC)ccc21	MazEF act 506.0 (no result: BoNT F protease, BoNT-A LC inh2, Anthrax LF prot, Bead autofluor)
O=C(Nc1cc(C(F)(F)F)ccc1-n1cncn1)c1ccc(Br)cc1	Bead autofluor 24053
CC(C)(C)OC(=O)N1CCCC1C(=O)N1CCc2ccccc21 (configuration not stated)	BoNT-A LC inh2 inconclusive, Bead autofluor 16582
O=[N+]([O-])c1ccc2[nH]c(O)c(N=Nc3ccc(F)cc3)c2c1	MazEF act 316
CCOC(=O)C1=C(C)OC(N)=C(C#N)C1c1ccoc1 (configuration not stated)	Bead autofluor 16971
Cc1cccc(-n2nnnc2SCC(=O)NCCN2C(=O)CSC2=O)c1	Bead autofluor 22931
O=C(O)c1cn(C2CCCCC2)c2ccccc2c1=O	BoNT F protease inconclusive
CC1=NN(C(=O)c2cccc(Cn3nc(C)c([N+](=O)[O-])c3C)c2)C(O)(C(F)(F)F)C1 (configuration not stated)	Bead autofluor 24994
COc1cc(-c2noc(CCCC(=O)NC3CCCCC3)n2)cc(OC)c1OC	BoNT-A LC inh2 inconclusive, Bead autofluor 17180
O=C1N(c2ccc(Cl)c(Cl)c2)CN(Cc2ccccc2)CN1n1cnnc1	Bead autofluor 17448
COc1ccc(/C=C(\C#N)C(=O)OCC(=O)Nc2c(C)cccc2C)cc1	none
CCOc1cccc2cc(C(=O)NCc3cccnc3)c(=O)oc12	BoNT-A LC inh2 inconclusive, Bead autofluor 22159
O=C(NCc1cccnc1-c1cccs1)[C@H]1CCOC1	none (no result: BoNT F protease, BoNT-A LC inh2, MazEF act, Anthrax LF prot, Bead autofluor)
CS(=O)(=O)N1CCCC1C(=O)N(Cc1cccnc1)c1nc2ccc(F)cc2s1 (configuration not stated)	none (no result: BoNT F protease, BoNT-A LC inh2, MazEF act, Anthrax LF prot, Bead autofluor)
CC(=O)c1ccc(NS(=O)(=O)c2ccccc2)cc1	Bead autofluor 21657
Cc1cc(C)c2sc(NCCN3CCOCC3)nc2c1	none (no result: BoNT F protease, BoNT-A LC inh2, MazEF act, Anthrax LF prot, Bead autofluor)
CN1CCc2c(sc3c2C(=O)NC(c2cn(Cc4ccccc4)c4ccccc24)N3)C1 (configuration not stated)	Bead autofluor 20205
O=c1cc(N2CCN(c3ccccc3)CC2)[nH]c(=O)n1-c1ccccc1F	none (no result: BoNT F protease, BoNT-A LC inh2, MazEF act, Anthrax LF prot, Bead autofluor)
COC(=O)c1ccc2c(=O)n(CCC(=O)NCC(C)c3ccccc3)c(=S)[nH]c2c1 (configuration not stated)	none (no result: BoNT F protease, BoNT-A LC inh2, MazEF act, Anthrax LF prot, Bead autofluor)
Cc1cccc2cc(C#N)c(NCc3ccccc3)nc12	none
COc1cccc(-c2cc(C(=O)Nc3c(C)n(C)n(-c4ccccc4)c3=O)no2)c1	none
Cc1ccc(C2NC(=O)NC(O)(C(F)(F)F)C2C(=O)c2ccccc2)o1 (configuration not stated)	none
Cc1ccc(S(=O)(=O)Nc2ccc(S(=O)(=O)N3CCOCC3)cc2)cc1[N+](=O)[O-]	none
COc1ccc(OCc2ccc(-c3nc(C#N)c(N4CCC(C(N)=O)CC4)o3)o2)cc1	SSB-PriA inh 37 (no result: BoNT F protease, BoNT-A LC inh2, MazEF act, Anthrax LF prot, Bead autofluor)
CC(=NNc1cc(-c2ccccc2)nc(-c2ccc(Br)cc2)n1)c1cccc(N)c1	none (no result: BoNT F protease, BoNT-A LC inh2, MazEF act, Anthrax LF prot, Bead autofluor)
Cc1nnsc1C(=O)NCC#CCOc1cccc(C(F)(F)F)c1	none (no result: BoNT F protease, BoNT-A LC inh2, MazEF act, Anthrax LF prot, Bead autofluor)
CCOC(=O)CSc1nc2ccccc2c(=O)n1CC1COc2ccccc2O1 (configuration not stated)	Bead autofluor 22016
